Inconclusive results are not listed. Unmarked numbers belong to inactive results. Activity calls are given as the source filed them. Calls come from the whole dose curve; as a rule, active = well fitted inhibition curve with a large enough effect; inconclusive = small, poorly fitted or top-dose-only effect; inactive = flat fitted curve, though single readings scatter.
Columns and labels:
Experiment in all cases: Cytotoxic Profiling of Annotated Libraries Using Quantitative High-Throughput Screening (AID 1296008); note: nearly all actives have a fitted effect of over 60% in size
Details in all cases: Five cell lines viability, CellTiter-Glo ATP luminescence, 48-72 h; max response: hits give low values
HEK293 = system: HEK293
Procedure, shortened: (§1)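 Compounds were pin-transferred onto cells and incubated 48 or 72 hr at 37 degree Celsius, 95% humidity. CellTiter-Glo was added, plates sat 10 min at room temperature, then ATP-coupled luminescence was imaged as the viability read-out.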

HaCat = system: HaCat
Procedure, shortened: as §1

CRL-7250 = system: CRL-7250
Procedure, shortened: as §1

KB-3-1 = system: KB-3-1
Procedure, shortened: as §1
% is set by controls: 0 for no effect and ±100 for the full control effect; potency is the fitted concentration of half-maximal effect.

CC[C@@H]([C@H](C)O)n1ncn(-c2ccc(N3CCN(c4ccc(OC[C@@H]5CO[C@@](Cn6cncn6)(c6ccc(F)cc6F)C5)cc4)CC3)cc2)c1=O
Potency (HEK293): 7.5 µM (active) | max response (HaCat): -3.01%

CO/N=C(/C(=O)N[C@@H]1C(=O)N2C(C(=O)O)=C(Cn3nnc(C)n3)CS[C@H]12)c1csc(N)n1
max response (CRL-7250): 4.76% | max response (HaCat): -1.44% | outcome (KB-3-1): inactive

CCN1CCN(c2cc(-c3ccc(F)cc3)c3c(n2)CCCCCC3)CC1
max response (CRL-7250): 3.32% | max response (HaCat): 0.965% | max response (KB-3-1): -12.5%

Cc1c(C)c2c(c(C)c1OC(=O)CCC(=O)OCCO)CC[C@@](C)(CCC[C@H](C)CCC[C@H](C)CCCC(C)C)O2
max response (CRL-7250): -109% | max response (KB-3-1): -31.1%

CCOC(=O)c1ccc(NC(=O)CN2CCCCC2)cc1
max response (CRL-7250): -6.82% | max response (HaCat): 4.59% | outcome (KB-3-1): inactive

CC(=O)[C@@]1(O)CC[C@H]2[C@@H]3C[C@H](C)C4=CC(=O)CC[C@]4(C)[C@H]3CC[C@@]21C
max response (CRL-7250): -14.2% | max response (HaCat): -16.6% | max response (KB-3-1): -7.02%

NC(=O)C1(N2CCCCC2)CCN(CCCN2c3ccccc3CCc3ccc(Cl)cc32)CC1
Potency (HEK293): 10.6 µM (active)

COc1ccc2nc(SCc3ncc(C)c(OC)c3C)[nH]c2c1
max response (HEK293): -3.1% | outcome (HaCat): inactive

CC1CC(=O)NN=C1c1ccc(NCC(C)(C)NCC(O)COc2cc(Cl)ccc2C#N)cc1 (configuration not stated)
max response (CRL-7250): -11.5% | max response (HaCat): -12.2% | max response (KB-3-1): -1.42%

CCCN(CCC)C(=O)C(CCC(=O)OCCCN1CCN(CCOC(=O)Cc2c(C)n(C(=O)c3ccc(Cl)cc3)c3ccc(OC)cc23)CC1)NC(=O)c1ccccc1 (configuration not stated)
max response (CRL-7250): -6.96% | max response (HaCat): -0.687% | max response (KB-3-1): -0.886%

Cc1nc(N)nc(N)c1-c1ccc(Cl)c(Cl)c1
Potency (HEK293): 1.06 µM (active)

COC(=O)[C@H]1[C@H]2C[C@@H]3c4[nH]c5cc(OC)ccc5c4CCN3C[C@H]2C[C@@H](OC(=O)/C=C/c2ccc(O)c(OC)c2)[C@@H]1OC
Potency (HEK293): 9.44 µM (active)

CC(C)=CCC/C(C)=C/CC/C(C)=C/C(=O)OCC(=O)[C@@]1(O)CC[C@H]2[C@@H]3CCC4=CC(=O)C=C[C@]4(C)[C@H]3[C@@H](O)C[C@@]21C
Potency (HEK293): 10.6 µM (active)

OCc1c[nH]c2ccccc12
Potency (HEK293): 21.7 µM (active) | max response (KB-3-1): -7.74%

Cc1ncc([N+](=O)[O-])n1C
outcome (HEK293): inactive

Nc1ncnc2n[nH]c(Nc3ccc(F)cc3)c12
Potency (CRL-7250): 10.3 µM (active) | outcome (KB-3-1): inactive

O=C(Nc1ccc(Cl)cc1)Nc1ccc(Cl)c(C(F)(F)F)c1
max response (HEK293): -107%

c1ccc(C(O[C@H]2CCCN(CCc3ccc4c(c3)OCO4)C2)c2ccccc2)cc1
max response (CRL-7250): -1.12% | max response (HaCat): 0.583% | max response (KB-3-1): -8.06%

O=C1NCCN1CCN1CCC(c2cn(-c3ccc(F)cc3)c3ccc(Cl)cc23)CC1
Potency (HEK293): 6.68 µM (active)

CCOC(=O)[C@H](CCc1ccccc1)N[C@@H](C)C(=O)N(CC(=O)O)C1Cc2ccccc2C1
max response (CRL-7250): 0.8% | max response (KB-3-1): -12.3%

CC[N+](CC)(CC)CCOC(=O)C(C1CCCC1)C1CCCC1
outcome (CRL-7250): inactive | max response (HaCat): -3.44% | max response (KB-3-1): 9.62%

CCOC(=O)c1cc(=O)c2c(OCC(COc3cccc4oc(C(=O)OCC)cc(=O)c34)OC(=O)[C@@H](N)CCCCN)cccc2o1
max response (HEK293): 4.3% | outcome (HaCat): inactive

CN(C)CCOC1=Cc2ccccc2Sc2ccc(Cl)cc21
max response (CRL-7250): -2.09% | outcome (HaCat): inactive | max response (KB-3-1): -15.8%

CCN1C(=O)c2ccccc2C1Nc1ccc(OCCN2CCCCC2)cc1 (configuration not stated)
max response (CRL-7250): -2.5% | max response (HaCat): -6.62% | outcome (KB-3-1): inactive

OCCOCCN1CCN(C(c2ccccc2)c2ccc(Cl)cc2)CC1 (configuration not stated)
max response (HEK293): -4.98% | max response (HaCat): -23.3% | max response (KB-3-1): 15.7%

CC(C(O)c1ccccc1)N(C)CCOC(c1ccccc1)c1ccccc1 (configuration not stated)
Potency (HEK293): 13 µM (active) | max response (HaCat): 2.35%

COc1cc2c(cc1OC)CN(C(=O)[C@H](C)N[C@@H](CCc1ccccc1)C(=O)O)[C@H](C(=O)O)C2
outcome (HEK293): inactive | max response (HaCat): 0.663%

Brc1ccccc1-c1ccccc1
max response (HEK293): -9.62% | max response (HaCat): -6.21% | max response (KB-3-1): -3.53%

CC(=O)Nc1ccn(C2COC(COC(=O)c3ccccc3)O2)c(=O)n1 (configuration not stated)
Potency (HEK293): 18.8 µM (active) | outcome (KB-3-1): inactive

NC(N)=NCCCCN=C(N)N
max response (KB-3-1): -9.65%

CCC(C(=O)OCCN1CCOC(c2ccccc2)C1C)c1ccccc1 (configuration not stated)
outcome (HaCat): inactive

CC(C)C[C@H](NC(=O)CNC(=O)[C@H](Cc1ccc(O)cc1)NC(=O)[C@H](CO)NC(=O)[C@H](Cc1c[nH]c2ccccc12)NC(=O)[C@H](Cc1cnc[nH]1)NC(=O)[C@@H]1CCC(=O)N1)C(=O)N[C@@H](CCCN=C(N)N)C(=O)N1CCC[C@H]1C(=O)NCC(N)=O (stereo in doubt)
max response (KB-3-1): -12.3%

O=C1NC(c2cccc([N+](=O)[O-])c2)=CCN1c1ccccc1O
max response (KB-3-1): -1.53%

C[C@H]1C[C@H]2[C@@H]3CCC4=CC(=O)C=C[C@]4(C)[C@H]3C(=O)C[C@]2(C)[C@@]1(O)C(=O)CO
max response (HaCat): -5.83%

CC(C)(c1ccc(O)cc1)c1ccc(O)cc1
max response (HaCat): -13.2% | max response (KB-3-1): -17.4%

CCCCC/C=C\C/C=C\CCCCCCCC(=O)NC(C)c1ccccc1 (configuration not stated)
max response (HaCat): -11.3% | max response (KB-3-1): -8.18%

From PubChem BioAssay (NCATS)
